The text below walks through data of PubChem BioAssay (Tox21).

Assay [1] is described as follows: Human pregnane X receptor (PXR) small molecule agonists, qHTS cell viability counter screen (AID 1346977). Also: nearly all actives have a fitted effect of over 50% in size. In short, it runs like this: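 Tox21 qHTS format; PXR-Luc HepG2, 2,000/well, charcoal-stripped FBS 5%. Cpd exposure 24hr. Read: CellTiter-Fluor fluorescence, multiplexed with luciferase.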
On the technique in general: Quantitative high-throughput screening tests each substance at several concentrations.

Assay [2] in a line: Caspase-3/7 induction in HepG2 cells by small molecules, qHTS assay (AID 1346978). Also: nearly all actives have a fitted effect of over 15% in size. The method, boiled down:
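Caspase-3/7 induction was measured by Caspase-Glo 3/7 luminescence (30 min, room temperature) after a 17 hr compound exposure of wild-type HepG2 cells seeded at 2,000 per well and pre-incubated 5 hr.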

Assay [3] in a line: Caspase-3/7 induction in CHO-K1 cells by small molecules, qHTS assay (AID 1346980). Also: nearly all actives have a fitted effect of over 15% in size. In short, it runs like this:
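Luminescent Caspase-Glo 3/7 read (30min, room temperature) quantified apoptosis induction. Cells were wild-type CHO-K1, treated with compound for 17hr at 37 C and 5% CO2.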

A short description of assay [4]: Caspase-3/7 induction in HepG2 cells by small molecules, qHTS cell viability counter screen (AID 1346981). Also: series mostly up to about 92 µM; nearly all actives have a fitted effect of over 30% in size. In short, it runs like this:
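Multiplexed with the caspase-3/7 assay: HepG2 cells, 16 hr compound treatment, CellTiter-Fluor viability detection by fluorescence.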

The target of assay [5] is Nuclear receptor subfamily 1 group I member 2 (Homo sapiens) (UniProt O75469). Put plainly: Human pregnane X receptor (PXR) small molecule agonists, qHTS assay (AID 1346982). Also: nearly all actives have a fitted effect of over 35% in size. Also: potency is read from the fitted curve at half-maximal effect. In short, it runs like this:
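We seeded PXR-Luc HepG2 cells in assay medium containing 5% charcoal-stripped FBS, added compounds 5 hr later, incubated 24 hr, and read luminescence with ONE-Glo reagent.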

Assay [6] concerns the target Acetylcholinesterase (Homo sapiens) (UniProt P22303). The experiment in a line: Acetylcholinesterase (AChE) small molecule antagonists: colormetric cell-based qHTS assay (AID 1347395; calls by dose curve; also: nearly all actives have a fitted effect of over 30% in size; also: potency is read from the fitted curve at half-maximal effect). The method, boiled down: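 AChE inhibition read colorimetrically via DTNB–thiocholine in SH-SY5Y cells. Compound 30 min, substrate 90 min, both 37 C.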
For assay [7] the target is unchanged. Put plainly: Acetylcholinesterase (AChE) small molecule antagonists: enzyme-based qHTS assay (AID 1347397; calls by dose curve; also: nearly all actives have a fitted effect of over 55% in size; also: potency is read from the fitted curve at half-maximal effect). Conditions: Potency: AChE enzyme activity inhibition; outcome: AChE enzyme activity inhibition. In short, it runs like this: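 rhAChE 50 mU/mL (dispensed) + cpd or DMSO, 30 min RT; add DTNB/acetylthiocholine cocktail, 10 min RT; colorimetric thiocholine readout. qHTS, 1536-well format.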

Assay [8] shares this target. Put plainly: Acetylcholinesterase (AChE) small molecule antagonists: fluorescence cell-based qHTS assay (AID 1347398; calls by dose curve; also: nearly all actives have a fitted effect of over 50% in size; also: potency is read from the fitted curve at half-maximal effect). As to conditions: Potency: AChE activity; outcome: AChE activity. In short, it runs like this: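 Read-out is Thiolite Green fluorescence at Ex/Em = 490/520 nm, formed by reaction with thiocholine released when cellular AChE in SH-SY5Y cells hydrolyzes acetylthiocholine. Compounds were preincubated 30 min at 37 C before substrate.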

Assay [9] shares this target. The experiment in a line: Acetylcholinesterase (AChE) small molecule antagonists: enzyme-based qHTS assay with human liver microsomes (AID 1347399; calls by dose curve; also: nearly all actives have a fitted effect of over 60% in size; also: potency is read from the fitted curve at half-maximal effect). As to conditions: Potency: qHTS inhibition; outcome: qHTS inhibition. In short, it runs like this:
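Recombinant human AChE (50 mU/mL in the enzyme mix) and human liver microsomes (0.25 mg/mL final) were preincubated with compound and NADPH (0.25 mg/mL final) for 30 min at 37 C. Acetylthiocholine/DTNB was then added; thiocholine was read colorimetrically after 10 min at room temperature.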

Assay [10] deals with Cytochrome P450 2C19 (Homo sapiens) (UniProt P33261). The experiment in a line: Cytochrome P450 Family 2 Subfamily C Member 19 (CYP2C19) small molecule antagonists: luciferase reporter qHTS assay (AID 1671197). Also: nearly all actives have a fitted effect of over 65% in size. Also: potency is read from the fitted curve at half-maximal effect. The method, boiled down: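 Enzyme-substrate mix with proluciferin substrate (P450-Glo CYP2C19 system) preincubated with compounds 10 min at room temperature; NADPH regeneration solution added, 37C for 1 h; detection reagent stops reaction, luminescence read after 20 min. Ketoconazole positive control.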
In general terms: A reporter such as luciferase makes a cellular process visible.

Assay [11] has as its target Cytochrome P450 2C9 (Homo sapiens) (UniProt P11712). The experiment in a line: Cytochrome P450 Family 2 Subfamily C Member 9 (CYP2C9) small molecule antagonists: luciferase reporter qHTS assay (AID 1671198). Also: nearly all actives have a fitted effect of over 50% in size. Also: potency is read from the fitted curve at half-maximal effect. The method, boiled down: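 Enzyme-substrate mix preincubated with compound 10 min at room temperature; reaction started with NADPH regeneration solution, 1 h 37C. Luminescent luciferin product read after 20 min detection reagent.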

Assay [12] deals with Cytochrome P450 1A2 (Homo sapiens) (UniProt P05177). Put plainly: Cytochrome P450 Family 1 Subfamily A Member 2 (CYP1A2) small molecule antagonists: luciferase reporter qHTS assay (AID 1671199). Also: nearly all actives have a fitted effect of over 50% in size. Also: potency is read from the fitted curve at half-maximal effect. In short, it runs like this:
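CYP1A2 turnover of a luminogenic substrate was quantified after 1 h with NADPH regeneration at room temperature. Furafylline served as positive control.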

For assay [13], the target named is Voltage-gated inwardly rectifying potassium channel KCNH2 (Homo sapiens) (UniProt Q12809). The experiment in a line: Human Ether-a-go-go-Related Gene (hERG) channel small molecule antagonists: fluorescence cell-based qHTS assay (AID 1671200). In short, it runs like this: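 Kinetic two-minute fluorescence traces, sampled at 1 s, were collected following thallium stimulus of U2OS cells (1000 per well) that had been cultured overnight at 37 C and loaded with FluxOR II.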
(In general: Block of hERG is tested as a sign of cardiac risk.)

In assay [14] the target is Cytochrome P450 3A4 (Homo sapiens) (UniProt P08684). Put plainly: Cytochrome P450 Family 3 Subfamily A Member 4 (CYP3A4) small molecule antagonists: luciferase reporter qHTS assay (AID 1671201). Also: nearly all actives have a fitted effect of over 50% in size. Also: potency is read from the fitted curve at half-maximal effect. The method, boiled down: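 Proluciferin-to-luciferin conversion by CYP3A4, NADPH-regenerated, 1 h RT; luminescence read as RLU. Ketoconazole as control.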
A short description of assay [15]: Caspase-3/7 induction in CHO-K1 cells by small molecules, qHTS cell viability counter screen (AID 1346979). Also: nearly all actives have a fitted effect of over 35% in size. The method, boiled down:
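CellTiter-Fluor viability check, qHTS format: wild-type CHO-K1, 16hr compound treatment, 1hr reagent incubation, fluorescence read.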

Assay [16] deals with Cytochrome P450 2D6 (Homo sapiens) (UniProt P10635). Put plainly: Cytochrome P450 Family 2 Subfamily D Member 6 (CYP2D6) small molecule antagonists: luciferase reporter qHTS assay (AID 1671196). The method, boiled down: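 Luminescence (RLU), read 20 min after detection reagent, indicated CYP2D6 conversion of proluciferin to luciferin during a 1 h NADPH-dependent reaction at room temperature.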

Values without a mark were called inactive. Inconclusive results are not listed. Activity calls are given as the source filed them. Unless noted, calls follow the shape of the dose curve; as a rule, active = well fitted curve in the direction sought with a large enough effect in the repeat runs; inconclusive = weak or mixed curves; inactive = no such curve, though single readings can be large; an effect the other way counts as inactive or inconclusive.

Nuclear receptor subfamily 1 group I member 2 (Homo sapiens), sequence (O75469 whole entry, looked up): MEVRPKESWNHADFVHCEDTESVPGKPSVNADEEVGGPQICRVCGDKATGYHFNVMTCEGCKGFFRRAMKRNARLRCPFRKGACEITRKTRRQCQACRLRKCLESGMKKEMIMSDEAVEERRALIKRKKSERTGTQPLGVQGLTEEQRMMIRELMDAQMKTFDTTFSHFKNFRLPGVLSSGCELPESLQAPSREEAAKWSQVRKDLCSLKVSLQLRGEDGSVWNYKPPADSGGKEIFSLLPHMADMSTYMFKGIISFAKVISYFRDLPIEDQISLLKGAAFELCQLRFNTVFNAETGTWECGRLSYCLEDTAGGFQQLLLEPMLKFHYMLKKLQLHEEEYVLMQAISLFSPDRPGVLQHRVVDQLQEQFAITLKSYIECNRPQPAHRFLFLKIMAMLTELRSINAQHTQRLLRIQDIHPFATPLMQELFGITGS
Voltage-gated inwardly rectifying potassium channel KCNH2 (Homo sapiens), sequence (Q12809 whole entry, looked up): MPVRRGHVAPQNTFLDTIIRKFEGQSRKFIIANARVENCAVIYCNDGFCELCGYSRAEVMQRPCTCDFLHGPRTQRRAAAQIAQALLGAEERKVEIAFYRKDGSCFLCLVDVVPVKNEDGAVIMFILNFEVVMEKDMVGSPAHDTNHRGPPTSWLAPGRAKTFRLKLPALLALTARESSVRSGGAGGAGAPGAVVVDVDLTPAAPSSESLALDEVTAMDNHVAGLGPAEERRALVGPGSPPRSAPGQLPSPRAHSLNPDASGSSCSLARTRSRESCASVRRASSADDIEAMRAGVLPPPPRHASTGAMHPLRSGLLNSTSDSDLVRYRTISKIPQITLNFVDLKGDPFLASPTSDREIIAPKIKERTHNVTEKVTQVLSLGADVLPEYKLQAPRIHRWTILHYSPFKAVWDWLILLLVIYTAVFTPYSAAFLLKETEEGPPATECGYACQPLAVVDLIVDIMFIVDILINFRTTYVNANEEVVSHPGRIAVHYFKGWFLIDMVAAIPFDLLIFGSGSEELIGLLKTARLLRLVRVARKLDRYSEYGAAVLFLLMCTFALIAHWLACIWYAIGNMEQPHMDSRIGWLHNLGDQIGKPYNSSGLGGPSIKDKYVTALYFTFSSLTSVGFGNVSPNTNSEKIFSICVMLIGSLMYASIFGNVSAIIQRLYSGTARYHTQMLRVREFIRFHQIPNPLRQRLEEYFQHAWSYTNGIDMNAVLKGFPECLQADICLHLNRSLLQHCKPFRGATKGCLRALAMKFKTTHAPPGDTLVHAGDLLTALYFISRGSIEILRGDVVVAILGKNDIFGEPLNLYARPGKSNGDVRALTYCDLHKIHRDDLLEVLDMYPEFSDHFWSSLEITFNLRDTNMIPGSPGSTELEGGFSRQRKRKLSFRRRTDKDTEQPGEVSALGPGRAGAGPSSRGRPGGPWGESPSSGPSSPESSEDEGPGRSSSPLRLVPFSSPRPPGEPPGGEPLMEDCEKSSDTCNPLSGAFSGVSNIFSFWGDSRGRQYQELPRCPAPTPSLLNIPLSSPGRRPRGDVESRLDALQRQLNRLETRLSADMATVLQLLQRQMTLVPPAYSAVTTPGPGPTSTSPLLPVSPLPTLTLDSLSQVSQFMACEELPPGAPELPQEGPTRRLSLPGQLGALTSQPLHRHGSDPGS
Cytochrome P450 2C9 (Homo sapiens), sequence (P11712 whole entry, looked up): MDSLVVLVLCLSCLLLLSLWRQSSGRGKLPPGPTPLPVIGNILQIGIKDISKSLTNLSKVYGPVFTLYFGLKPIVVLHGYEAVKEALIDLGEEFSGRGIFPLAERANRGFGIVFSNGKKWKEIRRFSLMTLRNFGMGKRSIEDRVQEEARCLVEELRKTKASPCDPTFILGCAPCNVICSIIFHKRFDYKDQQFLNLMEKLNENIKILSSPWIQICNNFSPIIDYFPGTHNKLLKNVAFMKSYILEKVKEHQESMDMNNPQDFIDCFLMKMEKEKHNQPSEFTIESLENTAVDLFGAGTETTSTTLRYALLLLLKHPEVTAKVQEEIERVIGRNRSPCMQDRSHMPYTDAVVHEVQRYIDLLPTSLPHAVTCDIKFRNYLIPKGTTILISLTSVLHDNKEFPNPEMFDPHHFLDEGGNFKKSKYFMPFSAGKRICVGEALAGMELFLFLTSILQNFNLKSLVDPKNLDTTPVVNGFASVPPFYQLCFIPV
Cytochrome P450 1A2 (Homo sapiens), sequence (P05177 whole entry, looked up): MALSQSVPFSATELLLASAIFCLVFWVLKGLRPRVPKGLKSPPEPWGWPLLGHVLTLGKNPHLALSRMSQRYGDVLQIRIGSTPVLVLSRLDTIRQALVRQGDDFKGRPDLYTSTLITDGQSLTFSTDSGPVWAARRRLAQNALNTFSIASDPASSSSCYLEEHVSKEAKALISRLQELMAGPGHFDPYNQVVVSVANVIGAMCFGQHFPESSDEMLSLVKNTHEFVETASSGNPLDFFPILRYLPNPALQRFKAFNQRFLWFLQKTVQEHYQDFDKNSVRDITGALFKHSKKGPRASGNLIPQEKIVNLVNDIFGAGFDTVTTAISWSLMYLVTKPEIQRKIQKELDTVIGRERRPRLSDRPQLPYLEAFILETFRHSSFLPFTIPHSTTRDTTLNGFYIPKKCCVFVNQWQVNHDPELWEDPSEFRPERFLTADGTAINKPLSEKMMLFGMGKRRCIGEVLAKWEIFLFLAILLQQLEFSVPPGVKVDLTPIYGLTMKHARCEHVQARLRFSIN
Cytochrome P450 2D6 (Homo sapiens), sequence (P10635 whole entry, looked up): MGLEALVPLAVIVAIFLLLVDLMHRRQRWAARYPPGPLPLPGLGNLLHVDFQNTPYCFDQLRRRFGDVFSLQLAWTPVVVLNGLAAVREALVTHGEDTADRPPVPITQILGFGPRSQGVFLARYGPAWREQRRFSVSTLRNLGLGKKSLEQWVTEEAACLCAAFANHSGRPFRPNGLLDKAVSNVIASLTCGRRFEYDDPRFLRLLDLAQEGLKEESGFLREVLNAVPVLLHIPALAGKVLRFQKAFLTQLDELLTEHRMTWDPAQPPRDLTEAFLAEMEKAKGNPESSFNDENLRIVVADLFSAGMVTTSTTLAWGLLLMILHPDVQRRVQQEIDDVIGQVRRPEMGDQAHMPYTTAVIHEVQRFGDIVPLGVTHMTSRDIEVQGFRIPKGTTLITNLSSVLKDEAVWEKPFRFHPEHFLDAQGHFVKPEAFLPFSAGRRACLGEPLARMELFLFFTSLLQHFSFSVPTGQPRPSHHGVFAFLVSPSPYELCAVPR
Cytochrome P450 2C19 (Homo sapiens), sequence (P33261 whole entry, looked up): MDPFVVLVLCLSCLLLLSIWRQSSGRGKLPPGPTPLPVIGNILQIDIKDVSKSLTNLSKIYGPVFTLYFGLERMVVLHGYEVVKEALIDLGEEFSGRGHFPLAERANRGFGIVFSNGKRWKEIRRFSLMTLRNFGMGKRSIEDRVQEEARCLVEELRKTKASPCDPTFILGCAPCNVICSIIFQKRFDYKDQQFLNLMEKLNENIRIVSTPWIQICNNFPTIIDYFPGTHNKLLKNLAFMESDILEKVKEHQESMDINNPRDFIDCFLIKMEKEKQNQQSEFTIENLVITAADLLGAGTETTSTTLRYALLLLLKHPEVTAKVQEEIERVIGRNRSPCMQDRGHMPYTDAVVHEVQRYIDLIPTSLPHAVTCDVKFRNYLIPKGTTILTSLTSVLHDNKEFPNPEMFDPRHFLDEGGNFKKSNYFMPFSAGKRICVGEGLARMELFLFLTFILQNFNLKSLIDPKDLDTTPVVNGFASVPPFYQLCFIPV
Acetylcholinesterase (Homo sapiens), sequence (P22303 whole entry, looked up): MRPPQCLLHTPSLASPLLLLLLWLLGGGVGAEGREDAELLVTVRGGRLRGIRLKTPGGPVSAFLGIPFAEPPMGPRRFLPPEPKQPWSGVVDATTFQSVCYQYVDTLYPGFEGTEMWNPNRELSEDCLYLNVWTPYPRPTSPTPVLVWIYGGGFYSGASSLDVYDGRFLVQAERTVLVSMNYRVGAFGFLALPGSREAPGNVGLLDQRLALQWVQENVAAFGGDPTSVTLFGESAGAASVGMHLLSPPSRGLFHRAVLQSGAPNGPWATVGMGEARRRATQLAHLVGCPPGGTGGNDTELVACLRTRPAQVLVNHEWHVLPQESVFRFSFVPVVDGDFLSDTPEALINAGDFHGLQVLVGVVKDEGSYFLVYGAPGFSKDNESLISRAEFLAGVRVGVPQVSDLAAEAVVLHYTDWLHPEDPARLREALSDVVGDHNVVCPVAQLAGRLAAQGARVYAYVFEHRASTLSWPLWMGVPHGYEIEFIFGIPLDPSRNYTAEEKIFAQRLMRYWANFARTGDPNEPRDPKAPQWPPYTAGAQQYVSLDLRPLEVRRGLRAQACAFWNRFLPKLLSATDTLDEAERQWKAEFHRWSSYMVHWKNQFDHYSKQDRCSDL
Cytochrome P450 3A4 (Homo sapiens), sequence (P08684 whole entry, looked up): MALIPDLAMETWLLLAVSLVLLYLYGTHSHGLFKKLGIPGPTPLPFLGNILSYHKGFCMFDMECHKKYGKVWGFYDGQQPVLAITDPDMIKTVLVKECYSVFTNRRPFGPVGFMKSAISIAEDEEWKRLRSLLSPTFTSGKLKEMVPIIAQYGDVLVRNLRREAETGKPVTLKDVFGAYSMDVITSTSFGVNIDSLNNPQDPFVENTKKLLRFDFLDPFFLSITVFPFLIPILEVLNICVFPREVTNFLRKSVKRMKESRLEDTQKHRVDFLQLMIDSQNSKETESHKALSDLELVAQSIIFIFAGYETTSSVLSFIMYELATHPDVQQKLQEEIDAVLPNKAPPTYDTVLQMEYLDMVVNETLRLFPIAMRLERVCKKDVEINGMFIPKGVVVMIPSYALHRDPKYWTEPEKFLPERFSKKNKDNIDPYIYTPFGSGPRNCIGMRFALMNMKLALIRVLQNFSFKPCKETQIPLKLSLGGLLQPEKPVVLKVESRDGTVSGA

Take `COC1=CC(=O)O[C@@H](/C=C/c2ccccc2)C1`: the Potency result in [1], in assay [4], in [6], in [7], in assay [8] and in assay [9] was “inactive” in each case. Also, the Potency entry in assay [13] and in [14] was “inactive” throughout. Also, the result in assay [2] and in [3] was inactive. For the same compound, the Potency was 24.7 µM (active) in assay [5], 5.72 µM (active) in [10], 32.2 µM (active) in assay [11] and 28.7 µM (active) in [12].
With `N=C(N)[Se]`, the Potency entry in [1], in [15], in assay [4], in [5], in [6] and in assay [7] was “inactive” in each case. In addition, the Potency entry in [8], in assay [9], in assay [10], in assay [11], in assay [12] and in assay [13] was “inactive” in each case. In assay [14], the Potency entry was “inactive”. The outcome in assay [2] and in assay [3] was inactive.
Take `COC[C@@H](NC(C)=O)C(=O)NCc1ccccc1`: the Potency entry in assay [1], in [15], in assay [4], in assay [5], in [6] and in assay [7] was “inactive” in each case. For the same compound, the Potency result in [8], in assay [9], in [16], in assay [10], in assay [11] and in assay [14] was “inactive” each time. Besides, in assay [2], the outcome was inactive.
For `CNC(=O)Oc1ccccc1C(C)C`, the Potency result in assay [1], in assay [4], in assay [5], in assay [13] and in assay [14] was “inactive” throughout. The call in [2] and in assay [3] was inactive. The Potency in assay [6] was 3.56 µM (active); in [7] it was 7.96 µM (active); in assay [8] it was 4.48 µM (active); in [9], 56.4 µM (active); in assay [10], 39.9 µM (active); in assay [12], 35.6 µM (active).
Consider `CCN1CCCC1CNC(=O)C(O)(c1ccccc1)c1ccccc1` (configuration not stated), for which the Potency entry in assay [1], in assay [4], in assay [5], in [6], in assay [7] and in assay [8] was “inactive” each time. In addition, the Potency result in assay [9], in assay [10], in [11] and in assay [12] was “inactive” throughout. Moreover, the compound was classed as inactive in [2]. Further, the Potency in assay [14] was 4.9 µM (active).
For `CCOP(=O)(CN(CCO)CCO)OCC`, the Potency result in [1], in [15], in assay [4], in assay [5], in [6] and in assay [8] was “inactive” in each case. The Potency entry in [11], in assay [13] and in assay [14] was “inactive” throughout. The outcome in [2] and in assay [3] was inactive.
On to `CC(C)[C@]12CC(=O)[C@H](C)[C@H]1C2`, for which the Potency result in assay [1], in [15], in [4], in assay [5], in assay [6] and in [7] was “inactive” in each case. Also, the Potency entry in [8], in assay [9], in assay [16], in assay [10], in assay [11] and in assay [12] was “inactive” in each case. Moreover, the Potency entry in [13] and in [14] was “inactive” throughout. Moreover, the outcome in [2] and in [3] was inactive.
For `CC(O)CCl` (configuration not stated), the Potency result in [1], in [4], in [5], in [6], in [8] and in assay [9] was “inactive” throughout. In addition, the Potency result in assay [16], in [10], in assay [11], in assay [13] and in assay [14] was “inactive” throughout. For the same compound, the compound was called inactive in [2] and in assay [3].
